Values without a mark were called inactive. The source made the active and inactive calls.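 How the source made its calls: active means growth inhibition above 50% at the single 2 µM test dose, taken to imply half-maximal potency below 2 µM; inactive means the rest.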
Test: antimalarial activity against Dd2 strain (AID 2302);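 further: 0% = DMSO untreated growth and 100% = chloroquine plus artemisinin killed control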
Details: P. falciparum Dd2 in RBCs, LDH growth readout, 72 h; at 2 µM; stronger effect = higher value
For `O=C(Nc1ccccc1)Nc1cccc(-c2nn3c(OCCN4CCCC4)cccc3c2-c2ccncc2)c1`, the growth inhibition was 98% (active).
In the case of `N#Cc1ccc(C(=O)Nc2cc(-c3cccc(O)c3)cc3[nH]ncc23)cc1`, the growth inhibition is reported as 79% (active).
With `NS(=O)(=O)c1cccc(N=Cc2c(O)[nH]c3ccc(S(=O)(=O)Cc4c(Cl)cccc4Cl)cc23)c1` the growth inhibition was 99% (active).
`Cn1cccc1C(=O)Nc1cccc(-c2nn3ccccc3c2-c2ccnc(Nc3ccc4c(c3)OCCO4)n2)c1` showed a growth inhibition of 27%.
For `CCN(CC)CCNC(=O)c1ccc(Nc2ncc([N+](=O)[O-])c(Nc3ccccc3OC)n2)cc1`, the growth inhibition was 58% (active).
For `CC(=O)Nc1ccc(Nc2ncc([N+](=O)[O-])c(Nc3ccccc3C(N)=O)n2)cc1`, the growth inhibition was 97% (active).
In the case of `CCS(=O)(=O)c1ccc(OC)c(Nc2nccc(-c3c(-c4cccc(NC(=O)c5c(F)cccc5F)c4)nn4ncccc34)n2)c1`, the growth inhibition is reported as 88% (active).
In the case of `COc1cc(Nc2nccc(-c3c(-c4cccc(NC(=O)c5c(F)cccc5F)c4)nn4ncccc34)n2)cc(OC)c1OC`, the growth inhibition is reported as 97% (active).
In the case of `O=C(O)c1ccc(-c2cnc3ccc(NC4CCC(O)CC4)nn23)cc1` (stereo not drawn), the growth inhibition is reported as 90% (active).
In the case of `CCn1c(-c2nonc2N)nc2c(-c3cc4ccccc4s3)ncc(C(=O)N3CCC(N)C3)c21` (stereo not drawn), the growth inhibition is reported as 66% (active).
In the case of `Cc1[nH]nc2ccc(-c3cc(OC[C@@H](N)Cc4ccccc4)cnc3-c3cc4ccccc4s3)cc12`, the growth inhibition is reported as 68% (active).
For `CCNC(=O)Nc1ccc(N(C)c2ccnc(Nc3ccc(CS(C)(=O)=O)cc3)n2)cc1`, the growth inhibition was 99% (active).
In the case of `CCN(CC)CCNC(=O)c1ccc(N=Cc2c(O)[nH]c3ccc(S(=O)(=O)Cc4c(Cl)cccc4Cl)cc23)cc1`, the growth inhibition is reported as 56% (active).

Reference: PubChem BioAssay
